# Laboratory results: PubChem BioAssay (NCATS)
# Results filed as inconclusive are left out. Values without a mark were called inactive. Calls come from the whole dose curve; as a rule, active = well fitted cell-killing curve with a large enough effect; inconclusive = small, poorly fitted or top-dose-only effect; inactive = no such curve, though single readings can be large or run the other way.
# Assay: qHTS of pediatric cancer cell lines to identify multiple opportunities for drug repurposing: Primary screen for Rh30 cells (AID 1347107); note: nearly all actives have a fitted effect of over 75% in size
# Settings: Rh30 rhabdomyosarcoma viability, CellTiter-Glo luminescence, 48 h; series mostly up to 46 µM; activity change, negative = cytotoxic: at the top concentration
# Procedure, shortened: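 Cells (500-1,000/well) rested 5 h, then received compounds for 48 h; metabolically active cells were measured by CellTiter-Glo luminescence. Final concentrations spanned up to 46 µM (MIPE, 11-point) or 0.59 nM-46 µM (NPC, 8-point) in primary screens, 11-point in follow-ups.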
# % is set by controls: 0 for no effect and ±100 for the full control effect.
row,Compound,"activity change, negative = cytotoxic"
1,CC1(COc2ccc(CC3SC(=O)NC3=O)cc2)CCCCC1 (stereo not given),18.7%
2,CN1CCN(c2cc3c(cc2F)c(=O)c(C(=O)O)cn3-c2ccc(F)cc2)CC1,10.8%
3,CCCCN1C[C@H](O)[C@@H](O)[C@H](O)[C@H]1CO,11.1%
4,CCCCCCCCCCCCOCCOCCOCCOCCOCCOCCOCCOCCOCCO,-4.9%
5,O=C(O)CCNC(=O)c1ccccc1,22.4%
6,CC(C)Cn1cnc2c1c(=O)n(C)c(=O)n2C,6.46%
7,CCN1CCCC(OC(=O)C(c2ccccc2)c2ccccc2)C1 (stereo not given),3.39%
8,CC(=O)O[C@]1(C(C)=O)CC[C@H]2[C@@H]3C=C(C)C4=CC(=O)CC[C@]4(C)[C@H]3CC[C@@]21C,19.7%
9,COc1cc(O)c(C(=O)c2ccccc2)cc1S(=O)(=O)O,19.8%
10,Cc1nc(-c2ccc(Cl)cc2)oc1COC(C)(C)C(=O)O,19.2%
11,Cc1cccc(C)c1NC(=O)CN1CCCCCC1,28.9%
12,CN(C)C(=O)Nc1ccc(Cl)c(Cl)c1,13.2%
13,CCOc1ccccc1C(N)=O,9.92%
14,CC1=C(C(=O)O)N2C(=O)[C@@H](NC(=O)[C@H](N)c3ccccc3)[C@H]2SC1,18.2%
15,CCCCNc1ccc(C(=O)OCCOCCOCCOCCOCCOCCOCCOCCOCCOC)cc1,-14%
16,CCCCCCCCCCCCCCCCO,10.1%
17,C#C[C@]1(O)CC[C@H]2[C@@H]3CCC4=CC(=O)CC[C@@H]4[C@H]3CC[C@@]21CC,14.9%
18,CCC(C(=O)OCCOCCN(CC)CC)c1ccccc1 (stereo not given),-0.467%
19,CN1CCC(OC(c2ccccc2)c2ccccc2)CC1,25.3%
20,CCN[C@@H]1C[C@H](N)[C@@H](OC2OC(CN)=CCC2N)[C@H](O)[C@H]1O[C@H]1OC[C@](C)(O)[C@H](NC)[C@H]1O (stereo not given in full),14.5% [at 0.597 µM]
